The values below come from PubChem BioAssay (NCI).

This is part of a sample that, as a whole, favours compounds with a hit. Of some 83,000 tested, about 20% had one in any assay.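 Treatment: one concentration, 48 hours, 96-well format. Scoring: percent growth, with anything below 10 considered active.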 A number with no mark means an inactive call. The source made the active and inactive calls.

This test has as its system COLO 205 colon. In words: NCI-60 one-dose screen, 48 h (100 = growth as untreated, 0 = no growth, -100 = all killed). The following applies: 10 µM unless noted.
Consider `COc1cc2c(=O)n(C3CCCCCCC3)c3c4cc[nH]c4ncc3c2cc1OC`, for which the growth is 58.5%. As to `C1CCC([PH+](C2CCCCC2)C2CCCCC2[PH+](C2CCCCC2)C2CCCCC2)CC1.[Au].[CH-]1CCCCC1CC1CCCC[N-]1` (configuration not stated), the growth was -47.7% (active). The figure for `CCCCN1CCCC[C@@H]1C(=O)N[C@H](C(=O)N(C)[C@H](C[C@@H](OC(C)=O)c1nc(C(=O)NC2CCC(C(=O)OC)CC2)cs1)C(C)C)C(C)C` (some centres not stated) is 7.59% (active); for `CS(=O)(=O)CCN1CC2CCCC(C2)C1` it is 99%.

Turning to `COC(=O)[C@@H](C)C[C@H](Cc1ccccc1)NC(=O)c1nc([C@@H](C[C@H](C(C)C)N(C)C(=O)[C@@H](NC(=O)[C@H]2CCCCN2C)C(C)C)OC(C)=O)sc1C(C)C`, the growth is -61.5% (active). The value for `C=CC[Se]C(=O)c1ccccc1OC(C)=O` was 36%.

`CC(C)[C@@H]1NC(=O)[C@]2(C)CSC(=N2)c2csc(n2)CNC(=O)C[C@@H](/C=C/CCS)OC1=O`: the growth is -78.3% (active). The figure for `Clc1cccc(Cl)c1Cl` is 122%.

On to `O=C(CC1(O)C(=O)Nc2ccc(Cl)cc21)c1ccc(C(=O)NCC2CCC3(CC2)OOC2(CCCCC2)OO3)cc1` (configuration not stated), for which the growth was 1.29% (active).

Regarding `COc1ccc(C(O)(C(=O)O)c2ccc(OC)cc2)cc1`, the growth was 102%. The value for `CCn1c2ccccc2c2cc(C(=O)c3ccc(C)c4ccccc34)ccc21` was -16.3% (active).

For the compound `COC(=O)[C@]12CCC(C)(C)C[C@H]1[C@H]1C(=O)C[C@@H]3[C@@]4(C)C[C@@]5(CC(C)(C)[C@@H]4CC[C@@]3(C)[C@]1(C)CC2)OO[C@@](C)(C(F)(F)F)O5`, the growth is 134%. In the case of `CC[C@]12C=CCN3CC[C@@]4(c5ccc(OC)cc5N(C)[C@H]4[C@@](O)(C(=O)OC)[C@@H]1OC(=O)CCCC[P+](c1ccccc1)(c1ccccc1)c1ccccc1)[C@@H]32`, the growth was -93.7% (active).

As to `CCCCCCCCOC(=O)CCN1CC1`, the growth is 116%. Turning to `CC1[C@H](C)OC(=O)CC(O)CC(O)CC(O)CCC(O)C(O)C[C@]2(O)CC(O)C(C(=O)O)C(CC(OC3O[C@H](C)[C@@H](O)[C@H](N)[C@@H]3O)/C=C/C=C/C=C/C=C/CC/C=C/C=C/[C@H](C)[C@H]1O)O2` (some centres not stated), the growth is 93.7%.

For the compound `c1cc2c(c3c1CCNC3)OCO2`, the growth was 112%. For the compound `Cc1ccc(N2COOC3(OOC2)C2CC4CC(C2)CC3C4)cc1`, the growth was 110%. The figure for `O=C(CC1(O)C(=O)N(Cc2ccccc2)c2ccc(Br)cc21)c1ccc(C(=O)NCC2CCC3(CC2)OOC2(CCCCC2)OO3)cc1` (configuration not stated) is -49.5% (active); for `C[C@@H]1C[C@@]2(C)[C@@H](CC[C@@H]3[C@@H]2CC[C@]2(C)C(=O)CC[C@@H]32)CC1=O` it is 99.5%; for `CCN(CC)c1ccc2c(c1)OC(N)=C(C#N)C2c1cc(OC)c2c(c1)OCO2` (configuration not stated) it is -42.8% (active). Turning to `O=P(Oc1ccc(Cl)cc1)(N1CC1)N1CC1`, the growth was 94.6%.

For `O=[N+]([O-])c1cc(I)cc([N+](=O)[O-])c1`, the growth is 111%. The figure for `CC(=O)O[C@H](C[C@H](C(C)C)N(C)C(=O)[C@@H](NC(=O)[C@H]1CCCCN1C)C(C)(C)C)c1nc(C(=O)N[C@@H](Cc2ccccc2)C[C@H](C)C(=O)O)cs1` is -59.1% (active); for `CC[C@H](C)[C@H](NC(=O)[C@H]1CCCCN1C)C(=O)N(C)[C@H](C[C@@H](O)c1nc(C(=O)N[C@@H](Cc2ccccc2)C[C@H](C)C(=O)O)cs1)C(C)C` it is 83.6%; for `CN1CCC(O)(c2ccc(F)cc2)C(C(=O)c2ccc(F)cc2)C1` (configuration not stated) it is 115%. The value for `O=C1NC(=O)C(=Cc2cccn2CCCCCn2c3ccccc3c(=O)c3ccccc32)C(=O)N1` was 114%; that for `COC(=O)[C@@H](C[C@H](Cc1ccccc1)NC(=O)c1csc([C@@H](C[C@H](C(C)C)N(C)C(=O)[C@@H](NC(=O)[C@H]2CCCCN2C)C(C)C)OC(C)=O)n1)NC(=O)OCc1ccccc1` was -65.4% [9.5 µM] (active). As to `CN(C)CCCOc1ccc2c(c1)c(C(=O)C(=O)NCCO)cn2Cc1ccccc1`, the growth was 107%. Consider `COc1cc(C=Nc2cc(Cl)cc(Cl)c2)ccc1N(CCCl)CCCl`, for which the growth is 76.9%. The figure for `CCOC(=O)N[C@H]1CCc2c(Br)c(OC)c(OC)c(OC)c2-c2ccc(SC)c(=O)cc21` is 5.51% (active).

As to `C/C(CC(C)(C)N1CC1)=N\NC(=O)Nc1cccc2ccccc12`, the growth is 52.3%.

As to `C[C@]12CCc3sc(-c4ccccc4O)nc3C1=CC[C@@H]1[C@@H]2CC[C@]2(C)C(=O)CC[C@@H]12`, the growth was 108%.

Consider `CC[C@H](C)[C@H](NC(=O)[C@H]1CCCCN1C)C(=O)N(C)[C@H](CC(=O)c1nc(C(=O)N[C@@H](Cc2ccccc2)C[C@H](C)C(=O)O)cs1)C(C)C`, for which the growth is 82.8%.

Regarding `COc1cccc(/C=C/[N+](=O)[O-])c1`, the growth is 19.5%.

As for `O=C1CC2(CC3(Cl)C(Cl)=C(Cl)C2(Cl)C3(Cl)Cl)C(=O)O1` (configuration not stated), the growth was 126%.

Take `CC12CCC3C(CCC4=CC(=O)CCC43CF)C1CCC2=O` (configuration not stated): the growth was 135%. As to `Nc1ccc(-c2nc3cc(F)ccc3[se]2)cc1F`, the growth was 56.2%.
